In PubChem BioAssay (Tox21):
Records with an inconclusive call do not appear. Entries that show only a call come without a potency. Values without a mark were called inactive. Calls of active or inactive are those of the source. Calls come from the whole dose curve.

These compounds were tested against Thyrotropin receptor (Homo sapiens) (UniProt P16473) (assay: qHTS assay to identify small molecule antagonists of the thyroid stimulating hormone receptor (TSHR) signaling pathway (AID 1259385; note: nearly all actives have a fitted effect of over 20% in size)). Details: TSHR-HEK293 cAMP HTRF, TSH-stimulated antagonist mode; series mostly up to 92.4 µM.
Source text: U.S. Tox21 Program National Center for Advancing Translational Sciences [NCATS] NIH Chemical Genomics Center [NCGC] U.S. Environmental Protection Agency [EPA] National Institutes of Environmental Health Sciences [NIEHS] National Toxicology Program [NTP] U.S. Food and Drug Administration [FDA] Tox21 Assay Overview: TSHR is the receptor for thyrotropin (thyroid stimulating hormone or TSH), a member of the glycoprotein hormone family. TSH is released by the anterior pituitary gland and is the main regulator of thyroid gland growth and development. Upon binding circulating thyrotropin, a G-protein signal cascade activates adenylyl cyclase and […] cAMP concentration is increased. cAMP is a key second messenger involved extensively in cellular signal transduction pathways associated with the majority of G-protein coupled receptors (GPCRs). The activation of these GPCRs by neurotransmitters, lipids, nucleotides, peptides and hormones results in the activation or the inhibition of plasma membrane-bound adenylate cyclase through heterotrimeric G-proteins. A cell-based TSHR assay can be used to screen chemical compounds that modulate TSHR either in agonist or antagonist mode.
Tox21 Assay Protocol Summary: TSHR-Hek293 cells were dispensed at 800 cells/4uL/well in 1536-well white plates using a Multidrop dispenser. After the assay plates were incubated at a 37C/5% CO2 incubator for 18 hrs, 23 nL of compounds dissolved in DMSO, positive controls or DMSO only was transferred to the assay plate by a pin tool, followed by 1 ul medium containing Ro20-1724. For the antagonist mode screening, 1 uL of TSH was added on the top of the cell/compound mixtures to achieve a final agonist concentration of 1.5 ng/mL. After 30 min of incubation at room temperature, 2.5 ul/well of cAMP-d2 and 2.5 ul/well of anti-cAMP-cryptate were added respectively into the assay plates using a Flying Reagent Dispenser. The plates were incubated at room temperature for 1 hr. The fluorescence intensity in the plates was measured using an Envision plate reader. Each test compound was measured at 15 concentrations and in triplicates.
Potency is the fitted concentration of half-maximal effect.

Chain of Thyrotropin receptor (Homo sapiens) (P16473 whole entry, looked up): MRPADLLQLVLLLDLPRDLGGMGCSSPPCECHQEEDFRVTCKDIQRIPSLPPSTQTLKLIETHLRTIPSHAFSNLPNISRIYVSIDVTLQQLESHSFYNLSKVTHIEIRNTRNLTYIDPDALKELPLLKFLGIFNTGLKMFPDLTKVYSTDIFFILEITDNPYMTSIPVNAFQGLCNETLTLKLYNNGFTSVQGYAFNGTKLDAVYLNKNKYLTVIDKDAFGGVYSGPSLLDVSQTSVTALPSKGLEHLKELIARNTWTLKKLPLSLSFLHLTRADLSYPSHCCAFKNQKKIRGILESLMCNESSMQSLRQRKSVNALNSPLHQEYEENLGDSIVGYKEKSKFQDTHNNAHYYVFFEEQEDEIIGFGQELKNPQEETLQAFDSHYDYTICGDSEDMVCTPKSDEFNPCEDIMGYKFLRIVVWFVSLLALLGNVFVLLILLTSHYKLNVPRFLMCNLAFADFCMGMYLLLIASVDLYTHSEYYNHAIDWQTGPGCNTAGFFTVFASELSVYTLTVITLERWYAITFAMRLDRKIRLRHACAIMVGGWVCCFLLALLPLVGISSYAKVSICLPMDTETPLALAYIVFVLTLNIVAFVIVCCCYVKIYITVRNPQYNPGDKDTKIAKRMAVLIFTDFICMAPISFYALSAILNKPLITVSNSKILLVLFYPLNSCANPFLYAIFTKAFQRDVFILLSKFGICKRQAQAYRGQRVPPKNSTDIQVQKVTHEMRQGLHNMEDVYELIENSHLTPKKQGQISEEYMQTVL

| Structure (SMILES) | Potency | activity change, negative = inhibition |
| --- | --- | --- |
| CCC(=O)OCCc1ccccc1 | inactive | – |
| CC(C)(C)c1n[nH]c(=O)n(N)c1=O | inactive | – |
| Clc1ccc(C(c2ccccc2Cl)C(Cl)Cl)cc1 (stereo not given) | inactive | – |
| C#CC(O)CCC (stereo not given) | inactive | – |
| NC1(c2ccc(-c3nc4ccn5c(=O)[nH]nc5c4cc3-c3ccccc3)cc2)CCC1 | 29.8 µM (active) | – |
| CCOC(=O)CC(C)O (stereo not given) | inactive | – |
| CCC1CCCCC1 | inactive | – |
| SCCCCCCCCS | inactive | – |
| COc1cccc(OC)c1O | inactive | – |
| COc1ccc(-n2nc(CCC(=O)N(C)O)cc2-c2ccc(Cl)cc2)cc1 | inactive | – |
| C(=C/c1ccccc1)/c1ccccc1 | inactive | – |
| CCCCCCCCCC(=O)N(C)C | inactive | – |
| C=C1C(C)(C)[C@@]2(Cl)C(Cl)[C@]1(Cl)C(Cl)(Cl)C2(Cl)Cl (stereo not given in full) | inactive | – |
| CC(C)c1cccc(C(C)C)c1N1C(=O)c2ccc(O)cc2C1=O | inactive | – |
| Nc1cc(Cl)c([N+](=O)[O-])cc1O | inactive | – |
| CCO[Si](C)(C)OCC | inactive | – |
| COc1ccc2sc(C(=O)Nc3nnn[nH]3)c(OC(C)C)c2c1 | inactive | – |
| CC(=O)O[C@@H]1C[C@@H]2CC[C@@]1(C)C2(C)C | inactive | – |
| CCOC(=O)[C@@](C)(N)Cc1ccc(O)c(O)c1 | inactive | – |
| CCC(C)c1ccccc1 (stereo not given) | inactive | – |

| Structure (SMILES) | Potency | activity change, negative = inhibition |
| --- | --- | --- |
| CCCCCCCCCCCCCOP(=O)(O)O | inactive | – |
| CC(COC(=O)c1ccccc1)OC(=O)c1ccccc1 (stereo not given) | inactive | – |
| O=C1OC(=O)c2cccc3cccc1c23 | inactive | – |
| Cc1c(C)n(Cc2ccccc2)c2ccc(C(=O)OCCN(C)C)cc12 | inactive | – |
| Cc1c(C(=O)O)cccc1[N+](=O)[O-] | inactive | – |
| O=S(=O)(O)c1cc(S(=O)(=O)O)c2ccc3c(S(=O)(=O)O)cc(S(=O)(=O)O)c4ccc1c2c43 | – | -2.92% [at 19 µM] |
| CCNc1nc(NC(C)CC)nc(OC)n1 (stereo not given) | inactive | – |
| CCCCCCCC(OC)OC | inactive | – |
| CCN(CC)CCCN(c1ccccc1)C1Cc2ccccc2C1 | inactive | – |
| Cc1cc(=O)[nH]c(=O)[nH]1 | inactive | – |
| COc1ccccc1OCCNCC(O)COc1cccc2[nH]c3ccccc3c12 (stereo not given) | 33.5 µM (active) | – |
| O=C[C@H](O)[C@H](O)[C@H](O)CO | inactive | – |
| O=CC1CC1 | inactive | – |
| CC(C)c1ccccc1N | inactive | – |
| C[Si](C)(C)Cl | inactive | – |
| CC1=C(/C=C/C(C)=C/C=C/C(C)=C\C=O)C(C)(C)CCC1 | inactive | – |
| CNC(=S)NN | inactive | – |
| CCc1cccc(C)c1 | inactive | – |
| C/C=C/CO | inactive | – |
| Clc1ccc(C(Cn2ccnc2)OCc2c(Cl)cccc2Cl)c(Cl)c1 (stereo not given) | inactive | – |
